Assay outcomes (PubChem)
Rce1 inhib – inhibitors of yeast Ras-converting enzyme; Q03530; AID 2563; 290,000 compounds, 0.27% hits; yeast membranes, quenched prenylated peptide cleavage fluorescence; calls only;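 active = fall in fluorescence gain of 50% or more versus controls, with final raw signal at or below 3038400; inconclusive = same 50% fall but final raw signal above 3038400; inactive = fall in fluorescence gain under 50%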;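 also: plate controls were neutral control wells for no effect and wells lacking membranes for full effect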
Target sequence (Q03530 whole entry, looked up): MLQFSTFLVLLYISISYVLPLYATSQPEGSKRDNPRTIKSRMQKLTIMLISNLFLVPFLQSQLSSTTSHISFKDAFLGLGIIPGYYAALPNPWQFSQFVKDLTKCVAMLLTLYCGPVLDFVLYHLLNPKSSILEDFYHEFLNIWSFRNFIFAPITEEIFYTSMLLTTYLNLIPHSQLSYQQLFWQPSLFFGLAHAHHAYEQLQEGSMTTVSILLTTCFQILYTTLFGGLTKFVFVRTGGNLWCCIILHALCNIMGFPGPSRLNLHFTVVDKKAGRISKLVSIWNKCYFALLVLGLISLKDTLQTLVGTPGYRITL
Efflux pump inh – blocks antifungal efflux pumps in multiplex yeast assay. S. cerevisiae Candida pump triplex, Nile Red efflux. inhibition, % at 10 µM. 330,000 compounds, 0.44% hits. AID 485275;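 active = plate passing quality check with inhibition over a set limit, or well fluorescence over plate mean plus 4 SD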;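 also: Nile Red retained in pooled yeast measured as flow cytometry median fluorescence; 0% = buffer negative control and 100% = Enniatin B positive control; higher means more Nile Red kept so more efflux inhibition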
HDAC3 inhib – blocks human histone deacetylase 3 | recombinant HDAC3, fluorogenic peptide/trypsin coupled, fluorescence | 320,000 compounds, 0.15% hits | inhibition, % at 8.3 µM; in the data active = inhibition above about 26%, passing the limit was not always enough; inconclusive = no clear call, values can overlap the other calls
GRK2 inh – human GRK2 inhibition via aptamer displacement. P25098. bead flow cytometry, FAM-aptamer displacement from GRK2. inhibition of aptamer binding, % at 10 µM. 330,000 compounds, 0.59% hits. AID 488847;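 active = inhibition of aptamer binding above 40%, roughly 3 SD of noise, on plates passing a quality check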;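 also: median bead fluorescence of bound FAM aptamer so fluorescent compounds give negative values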
ALR H2O2 inh – human ALR oxidase inhibition via reduced H2O2. P55789. purified ALR, DTT oxidation, H2O2 HRP-luminol luminescence. inhibition, % (concentration not given with the values). 290,000 compounds, 3.8% hits;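 active = mean replicate inhibition above about 79%, with every replicate also reaching it, limit read from the data; inconclusive = only one of the two criteria met; inactive = mean below limit and not every replicate reaching it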
Target sequence (P55789 whole entry, looked up): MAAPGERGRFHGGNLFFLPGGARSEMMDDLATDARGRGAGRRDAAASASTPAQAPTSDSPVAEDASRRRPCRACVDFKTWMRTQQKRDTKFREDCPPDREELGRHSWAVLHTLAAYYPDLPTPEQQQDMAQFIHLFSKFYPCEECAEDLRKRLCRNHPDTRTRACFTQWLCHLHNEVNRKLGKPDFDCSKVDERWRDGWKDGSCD
Rtt109 HAT inh – blocks Candida albicans Rtt109/Vps75 acetyltransferase activity. Q5AAJ8. purified Rtt109/Vps75, ThioGlo CoA-SH fluorescence, 4 h. inhibition, % at 34.9 µM. 330,000 compounds, 0.16% hits;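 active = inhibition of at least 50% in every replicate; inconclusive = best replicate reaches 50% inhibition but some replicates fall short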
Starred values were filed as active, the others as inactive; i = inactive; u = inconclusive; x = no result given; + = active, no number. In the library only some 4.5% were active in any assay of this set; here they are far more common.

SMILES	Rce1 inhib	Efflux pump inh	HDAC3 inhib	GRK2 inh	ALR H2O2 inh	Rtt109 HAT inh
CCOC(=S)SCC(=O)Nc1nc(C)c(C)s1	i	0	21	0	98*	7
COCCn1c(SCC(=O)NC(=O)NC2CCCC2)nc2ccccc2c1=O	x	0	1	0	-2	3
CN1CCc2c(sc3c2C(=O)NC(c2ccc(-c4ccc(Cl)cc4)o2)N3)C1 (stereo not drawn)	i	0	-3	0	91*	-37
COCCn1c(Cc2ccccc2)nnc1SCC(=O)N1CCCC1=O	x	0	17	6	11	3
CN(CCOc1ccccc1)CC(O)COc1ccccc1 (stereo not drawn)	i	0	-1	0	-10	-2
COCCCNC(=S)N/N=C/c1ccc(N(C)C)cc1	i	0	-27	7	98*	-13
CC1(C(=O)Nc2ccc3c(c2)OCO3)CC1(Cl)Cl (stereo not drawn)	i	1	1	3	0	-7
COc1ccc(C)cc1NC(=O)CN1C(=O)COc2ccc(S(=O)(=O)N3CCCCCC3)cc21	i	0	u	0	-8	-3
C=CCn1c(SCC(=O)Nc2ccccc2C)nc2sc(C)c(C)c2c1=O	i	0	-4	0	-3	-3
CC(C)c1ccc(OCC(=O)Nc2ccc(S(=O)(=O)Nc3ccccn3)cc2)cc1	i	0	0	1	-9	-10
Cn1c(=O)[nH]c(=O)c2c1nc(NCCO)n2CCOc1ccccc1	i	0	6	3	13	-2
CCOc1cc(/C=N/O)cc(Br)c1OCC	i	0	3	0	3	3
O=C(N/N=C/c1cccn1-c1cccc(C(=O)O)c1)Nc1ccccc1	i	0	7	24	97*	-2
CCC1CCC/C1=N\NC(=O)c1ccccc1C (stereo not drawn)	i	0	-11	3	-3	-3
Cn1c(N)c(C(=O)COC(=O)c2cc(S(=O)(=O)N3CCOCC3)ccc2F)c(=O)n(C)c1=O	x	0	-2	2	0	-3
O=C(O)C1CCCN1c1ncccc1[N+](=O)[O-] (stereo not drawn)	i	0	-4	2	-7	3
CCOC(=O)N1CCC(NC(=O)CSCc2nc(-c3ccc(OC)cc3)oc2C)CC1	i	0	-8	0	86*	-11
CCn1c(SCC(=O)Nc2ccc(C)cc2)nc2sc3c(c2c1=O)CCN(C)C3	i	0	3	1	99*	u
O=C(CSc1nc(N2CCOCC2)nc(N2CCOCC2)n1)Nc1ccccc1F	i	0	5	0	-6	-1
COc1cc(NC(=O)CN2C(=O)C(c3ccccc3)=NC2(C)C)cc(OC)c1	i	0	-6	0	97*	14
O=C1[C@@H](Oc2ccccc2)[C@@H](c2ccccc2)N1c1ccccc1	x	0	x	41*	x	0
COC(=O)c1c(NC(=O)CN2CCN(Cc3ccc4c(c3)OCO4)CC2)sc(C)c1C	i	0	-5	0	97*	-24
COc1cccc(-c2nc(CS(=O)(=O)CC(=O)NC3CC3)c(C)o2)c1	i	0	-15	2	-8	0
Cn1c(SCc2cccc3ccccc23)nnc1-c1ccco1	i	0	1	0	52	-5
Cc1cc(C)nc(NC(=O)/C=C/c2ccccc2Cl)n1	i	0	-1	4	14	1
SMILES	Rce1 inhib	Efflux pump inh	HDAC3 inhib	GRK2 inh	ALR H2O2 inh	Rtt109 HAT inh
O=C(Nc1ccccc1)c1cn(CCBr)cn1	i	0	3	0	-17	-4
CCCn1nnnc1SCC(=O)c1ccc2c(c1)OCCO2	i	0	50*	0	36	-5
COc1ccc(NC(=O)Cc2ccsc2)cc1S(=O)(=O)N1CCOCC1	x	0	-4	0	-1	-12
COC(=O)c1c(N)sc2c1CC(C)(C)OC2	i	0	-7	0	98*	-2
COc1cc(CNC2CCCCCCC2)cc(Cl)c1OC	i	0	5	0	-1	0
Cc1c(NS(=O)(=O)c2ccc3nc(COc4ccccc4Cl)[nH]c3c2)c(=O)n(-c2ccccc2)n1C	i	0	6	3	99*	16
C=CCNc1nc(N)c(C(=O)Nc2cc(C)on2)s1	i	0	2	1	11	1
COc1ccccc1OCC(=O)NNc1c2ccccc2nc2ccccc12	i	0	17	2	99*	11
COc1ccccc1N1CCN(C(CNC(=O)c2ccco2)c2cccnc2)CC1 (stereo not drawn)	i	0	0	0	40	-6
COc1ccc(NC(=O)COC(=O)CCOc2ccccc2C)cc1Cl	i	0	10	0	98*	-1
COc1cccc(CN(CCC(C)C)S(=O)(=O)c2cc(Br)ccc2Br)c1	x	x	x	x	x	-4
NC(=O)NOCc1ccccc1F	i	0	-2	2	-8	-5
NC(=O)CSc1ncc(-c2ccccc2)[nH]1	i	0	1	1	18	0
CC(=O)Nc1ccc(-c2csc(N/N=C(/C)c3ccccc3)n2)cc1	i	0	6	0	99*	3
O=C(CSc1nnc(CNC(=O)c2ccco2)o1)Nc1ccc(Br)cc1	i	0	-2	3	99*	-3
COc1ccccc1-c1nnc2sc(-c3ccc(N(C)C)cc3)nn12	+	0	9	4	7	-6
O=C(CSc1ncnc2ccccc12)c1ccc2c(c1)OCCO2	i	0	16	0	99*	-1
CCCc1nc2nc(C)c(NS(=O)(=O)c3ccc(Cl)cc3)c(=O)n2[nH]1	x	0	-1	0	20	2
C=CCn1c(C)cc(C(=O)CSc2nnc3n(CCC)c(=O)c4ccccc4n23)c1C	x	x	x	x	x	-9
CCCCOC(=O)c1ccc(NC(=O)CSC2=Nc3ccccc3C3CC=NN23)cc1 (stereo not drawn)	i	0	-9	0	100*	0
CC(=O)Nc1ccc(-c2csc(NC(C)c3ccccc3)n2)cc1 (stereo not drawn)	i	0	8	0	3	-2
CC(OC(=O)COc1ccccc1[N+](=O)[O-])C(=O)Nc1ccc(N2CCOCC2)cc1 (stereo not drawn)	i	0	17	0	76*	-8
CCc1ccc(-c2nc(CS(=O)CC(=O)NCCCN3CCC(C)CC3)c(C)o2)cc1 (stereo not drawn)	i	0	-3	0	98*	-2
COc1ccc(NC2CCCN(C(=O)c3csc(C(C)C)n3)C2)cc1 (stereo not drawn)	i	0	6	2	99*	2
COc1cc(/C=N/NC(=O)c2cccc3ccccc23)cc(OC)c1O	i	0	6	1	0	1
CC(C)(C)NC(=O)NC(=O)CN1CCCc2ccccc21	i	0	3	0	96*	2
